EP2 mod: EP2 receptor (human) modulation | P43116 | EP2-expressing cells, cAMP HTRF FRET, PGE2 co-stimulation | induction, % at 25 µM | 0.83% of 260,000 active | AID 940;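 active = compounds whose cAMP rise, as percent of the full-agonist control response, exceeds 60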;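 also: rat C6 glioma line stably carrying human EP2 under a CMV promoter; the protocol text gives 20 µM as final concentration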
RAM inhibit: yeast RAM network inhibition; inhibition, % at 50 µM; S. cerevisiae dse1pr::URA3 reporter, 5-FOA growth OD615, 2 d; analog-sensitive cbk1-as2 kinase mutant strain; 1.8% of 190,000 active;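 active = inhibition above a set limit, 3 SD over mean compound inhibition, cut at about 8.4% in these data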;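 also: inhibition rescues growth on 5-FOA so higher OD means more RAM inhibition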
PGE2 EP2 inh: inhibitors of human EP2 prostaglandin E2 receptor; C6 glioma cells expressing human EP2, cAMP TR-FRET; cells stimulated with saturating PGE2; inhibition, % at 25 µM; 0.52% of 260,000 active;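 active = percent inhibition above 40 after rounding to a whole number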;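 also: rat C6 glioma host cells with rolipram phosphodiesterase inhibitor present; the protocol text gives 20 µM as final concentration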
SKN-1 block: inhibitors of C. elegans SKN-1 | AID 624304 | inhibition, % at 21.8 µM | 0.49% of 360,000 active | C. elegans VP596 Pgst-4::GFP/RFP ratio, acrylamide-induced, 24 h;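 active = interference check ratio from 0.5 to 1.5 plus GFP to RFP signal ratio inhibition reaching or exceeding a fixed threshold, cut at about 30% in these data, passing the limit was not always enough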
PG9 Ab binder: PG9 antibody binding by small molecule. inhibition, % at 6.7 µM. 0.43% of 360,000 active. TR-FRET gp120-PG9 antibody binding; in the data active = inhibition above about 8.5%
Rev-erbA mod: modulates human Rev-erb alpha binding to DNA | P20393 | Rev-erbα–FITC-DNA binding, fluorescence polarization, 90 min | activity, % at 10 µM | 0.79% of 370,000 active | AID 1259318;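 active = activity above about 14%, limit read from the data; passing the limit was not always enough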
Target sequence (P20393 whole entry, looked up): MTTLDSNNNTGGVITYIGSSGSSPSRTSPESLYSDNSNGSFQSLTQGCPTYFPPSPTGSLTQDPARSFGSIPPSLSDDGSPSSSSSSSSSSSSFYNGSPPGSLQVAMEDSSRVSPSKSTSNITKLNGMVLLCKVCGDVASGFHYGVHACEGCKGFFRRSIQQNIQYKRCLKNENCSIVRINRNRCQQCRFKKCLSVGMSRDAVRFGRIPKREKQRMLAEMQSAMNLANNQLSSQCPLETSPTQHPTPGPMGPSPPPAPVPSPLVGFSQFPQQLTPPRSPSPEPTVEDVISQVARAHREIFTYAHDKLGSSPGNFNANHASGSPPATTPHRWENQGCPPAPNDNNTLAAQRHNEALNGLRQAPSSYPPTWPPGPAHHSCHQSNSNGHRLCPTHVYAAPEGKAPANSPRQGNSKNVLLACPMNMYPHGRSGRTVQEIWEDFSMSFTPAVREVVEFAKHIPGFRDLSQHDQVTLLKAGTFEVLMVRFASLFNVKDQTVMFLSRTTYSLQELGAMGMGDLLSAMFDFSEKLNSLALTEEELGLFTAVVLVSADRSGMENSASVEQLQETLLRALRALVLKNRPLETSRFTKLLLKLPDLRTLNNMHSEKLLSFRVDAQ
PG9 bind confirm: confirmation of small molecules binding HIV-1 gp120 antibody PG9. shares compounds with PG9 Ab binder. TR-FRET PG9 antibody binding, biochemical. 90% of 1,500 active. AID 651571. inhibition, % at 6.7 µM; in the data active = inhibition above about 9%
PGV04 counter: counter-screen for PG9 binders: binding control antibody PGV04; inhibition, % at 6.7 µM; AID 651604; TR-FRET PGV04 antibody-gp120 binding, biochemical; shares compounds with PG9 Ab binder; 95% of 1,500 active; in the data active = inhibition above about 9.5%
NR1D1 mod conf: confirmation of modulators of human Rev-erb alpha DNA binding | shares compounds with Rev-erbA mod | Rev-erb alpha FITC-DNA binding, fluorescence polarization, 90 min | activation, % at 25 µM | 61% of 3,000 active;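 active = activation at or above a set limit, or at least 3 SD above the negative control mean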
RORg counter: counter-screen for Rev-erb alpha modulators: RORgamma DNA binding; shares compounds with Rev-erbA mod; 8% of 910 active; purified RORgamma protein-FITC-DNA binding, fluorescence polarization; IC50, µM;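 active = Compounds whose fitted half-maximal concentration for disrupting protein-DNA binding is below 10 micromolar; the record names Rev-erb in its text, so the target is in doubt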
Of the large screens only hits and unclear results are named; the others gave an inactive call (follow-up assays come after a bar, where shown); ! = not active in a repeat. Rows were chosen to be rich in hits. Some 2.9% of all compounds tested hit in one or more screens of this group.

N#Cc1c(N)nc(N2CCCC2)c(C#N)c1-c1ccc(Cl)cc1	PG9 Ab binder 25, Rev-erbA mod 146 | PG9 bind confirm 19 | PGV04 counter 28 | NR1D1 mod conf 106 | RORg counter inactive
COc1ccc(-n2c(SCC(=O)Nc3cc(C)on3)nc3c([nH]c4ccccc43)c2=O)cc1	PG9 Ab binder 57, Rev-erbA mod 83 | PG9 bind confirm 43 | PGV04 counter 50 | NR1D1 mod conf 67 | RORg counter inactive
CN(C)S(=O)(=O)c1ccc(Cl)c(NC(=O)CSc2nc3c(cc2C#N)C(=O)CCC3)c1	none
O=c1cc(-c2ccccc2)oc2ccc3ccccc3c12	SKN-1 block 36, PG9 Ab binder 15 (no result: EP2 mod, RAM inhibit, PGE2 EP2 inh) | PG9 bind confirm 16 | PGV04 counter 24
O=C(CN1C(=O)c2ccccc2C1=O)c1ccccc1	none
COc1ccc(OC)c(NC(=O)c2cc3c(C)nn(-c4ccccc4)c3s2)c1	none (no result: RAM inhibit, SKN-1 block, PG9 Ab binder, Rev-erbA mod)
COc1ccc2oc(C(=O)Nc3nccs3)c(C)c2c1	PG9 Ab binder 12.2, Rev-erbA mod 35.6 (no result: EP2 mod, RAM inhibit, PGE2 EP2 inh) | PG9 bind confirm 21.3 | PGV04 counter 46.2 | NR1D1 mod conf inactive
CCN(C(=O)COC(=O)c1cc(-c2ccccc2)nc2ccc(Br)cc12)C1CCS(=O)(=O)C1 (stereo not drawn)	PG9 Ab binder 12.3, Rev-erbA mod 41.8 | PG9 bind confirm 23.1 | PGV04 counter 31.6 | NR1D1 mod conf 43.3
CCn1c(COc2ccc(Br)cc2)nnc1SCC(=O)Nc1cccc(OC)c1	none (no result: RAM inhibit, SKN-1 block, PG9 Ab binder, Rev-erbA mod)
Cc1cc(C)c2nc(SCC(=O)Nc3cc(C)on3)c(C#N)cc2c1	PG9 Ab binder 28, Rev-erbA mod 103 (no result: EP2 mod, RAM inhibit, PGE2 EP2 inh) | PG9 bind confirm 52 | PGV04 counter 75 | NR1D1 mod conf 68 | RORg counter inactive
O=C(CSc1nnnn1C1CCCC1)Nc1cccc(NC(=O)c2ccco2)c1	none
Cc1cccc2cc(COC(=O)COc3ccccc3)c(=O)[nH]c12	PG9 Ab binder 26.2, Rev-erbA mod 30.9 | PG9 bind confirm 30.8 | PGV04 counter 41.3 | NR1D1 mod conf 21.1
CCn1c(SCc2nc3ccccc3nc2C)nnc1-c1cccs1	none
COC(=O)Cn1c(=NC(=O)c2ccc(OC)c(OC)c2)sc2cc(OC)ccc21	PG9 Ab binder 33, Rev-erbA mod 64 | PG9 bind confirm 61 | PGV04 counter 75 | NR1D1 mod conf 31 | RORg counter inactive
Cc1cc(NC(=O)CSc2nc3c(c(-c4cccnc4)c2C#N)CCC3)no1	PGE2 EP2 inh 49, PG9 Ab binder 20, Rev-erbA mod 41 | PG9 bind confirm 32 | PGV04 counter 66 | NR1D1 mod conf 39
COC(=O)CNc1nc(-c2ccncc2)nc2ccccc12	none (no result: PGE2 EP2 inh)
Cn1cccc1C(=O)OCC(=O)Nc1ccc2c(c1)OCO2	none
CCN1CCCC1CN(Cc1cc2cccc(C)c2[nH]c1=O)C(=O)NC1CCCCC1 (stereo not drawn)	none (no result: RAM inhibit, SKN-1 block, PG9 Ab binder, Rev-erbA mod)
O=C(O)CCC(=O)N1CCN(c2nc(-c3ccccc3)c3cc(Br)ccc3n2)CC1	none (no result: EP2 mod, RAM inhibit, PGE2 EP2 inh)
COC(=O)c1ccccc1S(=O)(=O)N(Cc1cc2c(C)ccc(C)c2[nH]c1=O)CC1CCCO1 (stereo not drawn)	none (no result: RAM inhibit, SKN-1 block, PG9 Ab binder, Rev-erbA mod)
Cc1ccc(C(C(=O)NCc2ccco2)N(C(=O)Cn2nnc3ccccc32)c2ccccc2F)o1 (stereo not drawn)	none (no result: RAM inhibit, SKN-1 block, PG9 Ab binder, Rev-erbA mod)
CCN1CCN(C(=O)CN(c2cc(Cl)ccc2Cl)S(C)(=O)=O)CC1	none (no result: RAM inhibit, SKN-1 block, PG9 Ab binder, Rev-erbA mod)
COc1cc(NC(=O)CCn2c(=S)[nH]c3ccccc3c2=O)cc(OC)c1OC	PG9 Ab binder 81.3, Rev-erbA mod 26.7 (no result: EP2 mod, RAM inhibit, PGE2 EP2 inh) | PG9 bind confirm 78.9 | PGV04 counter 81.0 | NR1D1 mod conf 35.7 | RORg counter inactive
COc1ccc(C(=O)NC(=S)NCc2ccccc2)cc1	none (no result: PGE2 EP2 inh)
COc1ccc(-c2ccc3c(c2)c(Sc2ccccc2)c(-c2cc(OC)cc(OC)c2)n3C)cc1	PG9 Ab binder 16.9, Rev-erbA mod 39.7 (no result: EP2 mod, RAM inhibit, PGE2 EP2 inh) | PG9 bind confirm 43.6 | PGV04 counter 59.7 | NR1D1 mod conf 60.0 | RORg counter inactive
CC(C)(C)NC(=O)CSc1nc(-c2ccccc2)cc(C(F)(F)F)n1	none (no result: RAM inhibit, SKN-1 block, PG9 Ab binder, Rev-erbA mod)
O=C(O)CCC(=O)N1CCN(c2nc(-c3ccccc3Cl)c3cc(Br)ccc3n2)CC1	PG9 Ab binder 11 | PG9 bind confirm 16 | PGV04 counter 23
CCc1cc2cc3c(cc2nc1SCC(=O)Nc1cc(C)on1)OCO3	EP2 mod 73!, PG9 Ab binder 21, Rev-erbA mod 211 | PG9 bind confirm 46 | PGV04 counter 66 | NR1D1 mod conf 158 | RORg counter inactive
COC(=O)c1ccc2nc(NC(=O)CCS(=O)(=O)c3ccccc3)sc2c1	PG9 Ab binder 14.9, Rev-erbA mod 43.4 (no result: EP2 mod, RAM inhibit, PGE2 EP2 inh) | PG9 bind confirm 24.7 | PGV04 counter 35.8 | NR1D1 mod conf 17.9
Cc1ccc(NC(=O)CSc2nc3c(cc2C#N)C(=O)CCC3)cc1S(=O)(=O)N(C)C	RAM inhibit 8.5, PG9 Ab binder 13 | PG9 bind confirm 12 | PGV04 counter 14
COc1ccc(NC(=O)NNC(=O)COc2ccc3cc(Br)ccc3c2)cc1OC	PG9 Ab binder 17.9, Rev-erbA mod 77.4 (no result: EP2 mod, RAM inhibit, PGE2 EP2 inh) | PG9 bind confirm 28.6 | PGV04 counter 39.2 | NR1D1 mod conf 64.7 | RORg counter inactive
Cc1cc(C)c2cc(C#N)c(NCCNC(=O)c3ccccc3)nc2c1	PG9 Ab binder 28.6, Rev-erbA mod 17.7 (no result: EP2 mod, RAM inhibit, PGE2 EP2 inh) | PG9 bind confirm 24.6 | PGV04 counter 31.6 | NR1D1 mod conf 15.4
O=C(O)c1ccccc1SCC(=O)N1CCCCC1	none
CC(=O)c1ccc(Nc2ncnc3ccc(Br)cc23)cc1	PG9 Ab binder 11, Rev-erbA mod 121 (no result: EP2 mod, RAM inhibit, PGE2 EP2 inh) | PG9 bind confirm 20 | PGV04 counter 56 | NR1D1 mod conf 119 | RORg counter inactive
CCC(=O)c1cn(CC(=O)Nc2ccc(C)cc2C)c2ccccc12	PG9 Ab binder 11.6, Rev-erbA mod 36.2 (no result: RAM inhibit) | PG9 bind confirm 12.4 | PGV04 counter 18.2 | NR1D1 mod conf 40.4 | RORg counter 9.78
CCOC(=O)Cn1c(=NC(=O)CC)sc2c(C)cc(C)cc21	PG9 Ab binder 11 (no result: RAM inhibit) | PG9 bind confirm 15 | PGV04 counter 23
CCCCCCCCCC(=O)OCCN1CCN(CCCN2c3ccccc3Sc3ccc(C(F)(F)F)cc32)CC1	none (no result: EP2 mod, RAM inhibit, PGE2 EP2 inh, SKN-1 block, PG9 Ab binder)
N#CC1=C(N)SC(N)=C(C#N)C1c1ccc(O)cc1	none (no result: RAM inhibit, SKN-1 block, PG9 Ab binder, Rev-erbA mod)
